The sequences below were run on VDR:RXRa (NR concentration 270 nM, RXRa partner concentration 90 nM) (assay: PBM binding z-score (relative to random genomic background probes); higher = stronger binding; sequences stand for … in GC…GCGATTGACAGCGTAGAATGAAGG).
Description: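 Protein-binding microarray (Agilent 4x180K custom design, double-stranded 60-nt probes: 5' GC cap, 34-nt variable region, 24-nt constant primer region; full probe sequence given). Purified or IVT nuclear receptor:RXRα heterodimers (3:1 NR:RXRα, mostly 270:90 nM) or homodimers were incubated for 1 h in PBS with 2% milk and no ligand, then detected with Alexa488 antibodies. Fluorescence from o1-orientation probes (~5 replicates averaged) was converted to z-scores against 500 random hg19 background probes. Variable regions are seed direct-repeat (DR0–DR5) sites, all their single-nucleotide variants and half-site ablations.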

Sequence | PBM binding z-score
GCCGCTAGGTCAGGTTGGTCAGCTAACGGGTACG | 0.54
TCAAGTTGGTCAAAGGTCACACACTCGAAATGCG | 5.58
ACTCGGAGGACACAGGTCAGAGCTACGCCAGTGA | 0.834
GATACAGGGTCAGCTAGAGGCCAGAGGATGGAAA | 3.12
CCAACTGGGGCAGAAAGGTTACCATACCATCCGG | 0.976
AGAATGAGGATAAGATCAGGGAAACAGAATACAT | -0.0497
CCTATTAGTTGACGATAAGGGCAACCGAAGCTCG | 0.128
CGTCGAAGGTCAGCAGGTCAGTGAAAGCGACGTG | 3.61
TCTAGTTGGTCACGGAGGTCACACATGACGGGTA | 5.83
CCTAGTTGGTCAGGAGGTCACACAACGGATATGA | 3.97
CCTACTGGGCCATCAGGTCACTGATATCAACGTT | 1.34
TAACCTAGGTCAGATCGGGCCAGTATACGCTATA | 1.52
CATACAGGTTCAGCTAGGCCAGAGTAGGGACGGC | 1.99
CCGACTGGGGCATAAGGTTACCAGAAGCCAGCCC | 0.214
ATATGTAGGTTACATCCGTGTCATTCAGGCTATG | 1.4
TCATATAGGTAAAAGGTGAAGGTCGGTGTGGTAA | 1.92
CGTCCAAGGTCAGGGTCAGTGAAAGAGACTCGAA | 3.92
ATCTCTAGGTAAGACTCAGTTCATTGAAGAACGC | 2.42
CTCGAAAGGTCGGTTGAGCTGAGTATACGGATAA | 0.528
TCATATAGGTAACGGTGAAAGTCGAACGATATGA | 0.164

Sequence | PBM binding z-score
CAAACTAGATCACAGAGGTCAAAGTCCGTGCGTA | 5.7
CGTCCAAGGTCAGCAGGTCAGTCAAAGCGACGTG | 4.02
TCATATAGGTAAAACAGGTGAAAGTCGGCATCTA | 1.17
TCGAGTAGGTGAGGGGCATTCAGAATGGCGTCGA | -0.0355
ACTAGTTGGTCAGCTGAGGTCACACGCAATTCGG | 4.46
TCTTGTAGATCAATAGAGGTAAAGAAAGTGCGCT | 0.45
CGAACTAGGTCATTGACAGGACAGTGATTAGTAA | 2.47
GGAACGAGGGCATTCGAGTTGATAGCTTGGCGAT | 3.55
CCTTACGCGTCACGAGGTTATAGCACGACGAGCG | 0.899
CATACAGGGTCAGCTAGGCCATAGTAGGGACGGC | 4.92
TCTACCAGGCCAGAGGGTCACTCAAGAGGTACGG | 2.1
ACTATGAGTTGAGACGAGGGCAACCGATAGGTTG | 1.9
ATCACTAGGTAAAGATAGTTCAGTGAATGCAAAT | 0.888
ATCGAAAGGTTGAGGTGAGTATAGAGAAAGGGAA | 0.543
TGTCAAAGTTCAAAGGTAACCTAAGTATCCACAC | 5.12
AGAATGAGGTTCTACGTAGATCAGGGAAGAAAGT | -0.436
CCTTACGGGTCACTGACAGGTTTTAGCATTTGGA | 3.31
TCTTGTAGATCAACAGGAGCTTAAGAAAGATCGA | -0.21
GCGACTGGGGCATCAGCAGGATACCATAACTTAA | -0.816
ATCGAAAGGTGGAGGTGAGTATAGAGAAAGGGAA | 0.346

— the supplement of paper PMC6555819
